Rows were chosen to be rich in hits. Some 4.6% of all compounds tested hit in one or more screens of this group.
tim23-1 inh: growth inhibitors of tim23-1 mutant yeast, primary screen, luminescence, uHTS. inhibition, % at 20 µM. S. cerevisiae tim23-1 growth, BacTiter-Glo luminescence, 24 h. 330,000 tested, 1.3% active;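 active = growth inhibition of the mutant yeast at or above 50%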;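 note: temperature-sensitive mutant grown at 25 °C; plate controls were DMSO-treated mutant yeast for no effect and medium wells lacking yeast for full effect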
tim10-1 inh: growth inhibitors of tim10-1 mutant yeast, primary screen, luminescence, uHTS | inhibition, % at 20 µM | S. cerevisiae tim10-1 ts strain growth, BacTiter-Glo, 24 h | AID 463190, 2010 | 330,000 tested, 2.2% active;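 active = inhibition of at least 40%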;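 note: mutant grown at 25 °C; 0% = DMSO wells with yeast and 100% = wells holding no yeast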
PfHsp90 set2: growth inhibition of PfHsp90-expressing yeast, primary screen, antimalarial PfHsp90 inhibitor project, S. cerevisiae, BacTiter-Glo luminescence, single point, set 2. BacTiter-Glo ATP, 48 h; yeast lacking PDR1 and PDR3 efflux regulators. inhibition, % at 9.4 µM. 310,000 tested, 0.32% active;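 active = every replicate shows inhibition above about 80%, whatever the replicate mean, limit read from the data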;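 note: 0% = DMSO neutral controls and 100% = 20 µM radicicol positive controls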
TIM10 inh: growth inhibitors of isogenic TIM10 control yeast, primary screen, counter-screen for tim10-1 yeast inhibitor project, luminescence, uHTS | S. cerevisiae TIM10 strain growth, BacTiter-Glo luminescence, 24 h | inhibition, % at 10 µM | 330,000 tested, 1.4% active | AID 463195, 2010;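 active = inhibition of 40% or more at the single tested concentration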;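 note: wild-type TIM10 isogenic control strain grown at permissive 25 °C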
NALP3 yeast inh: NALP3 inflammasome inhibitors in reconstituted yeast, primary screen, luminescence, uHTS; 330,000 tested, 0.39% active; inhibition, % at 10 µM; AID 2825, 2010; Yeast reconstituted NLRP3/ASC/caspase-1, beta-gal luminescence, 24 h;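 active = inhibition of 50% or more; inactive = inhibition below 50%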;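 note: plate controls were induced DMSO wells for no effect and uninduced yeast grown without galactose for full effect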
SKKanGAS inh: S. pyogenes SKKanGAS growth inhibitors in kanamycin, primary screen, streptokinase expression inhibitor project, SKKanGAS strain, BacTiter-Glo luminescence. inhibition, % at 7.5 µM. 6 h. AID 1662, 2009. 300,000 tested, 1.3% active;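 active = mean replicate score, as percent of positive control median, at least 50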;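 note: strain carries kanamycin resistance gene driven by streptokinase promoter and grows in 40 µg/ml kanamycin; loss of luminescence reflects streptokinase promoter inhibition or plain growth inhibition; 0% = median of DMSO wells and 100% = positive control at its reference dose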
tim10-1 confirm: growth inhibitors of tim10-1 mutant yeast, confirmation, single concentration, luminescence, S. cerevisiae; inhibition, % at 20 µM; shares compounds with tim10-1 inh; 7,400 tested, 56% active; S. cerevisiae tim10-1 ts strain growth, BacTiter-Glo, 24 h;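 active = inhibition of yeast growth at or above a set limit in either of two repeat tests at 20 µM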;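 note: tim10-1 mutant grown at permissive 25 °C to find synthetic lethal compounds; 0% = DMSO yeast wells and 100% = medium wells without yeast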
tim10 confirm: growth inhibitors of wild-type TIM10 yeast, confirmation, counter-screen for tim10-1 synthetic lethality project, single concentration, luminescence, S. cerevisiae | inhibition, % at 10 µM | AID 463215, 2010 | S. cerevisiae tim10 strain growth, BacTiter-Glo luminescence, 24 h | 4,600 tested, 63% active | shares compounds with TIM10 inh;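 active = inhibition of yeast growth at or above a set limit in either of two replicates at 10 µM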;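 note: this counterscreen used the strain with wild-type TIM10; 0% = yeast with DMSO and 100% = medium wells lacking yeast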
Numbers without * were called inactive; ? = inconclusive; . = no result shown.

SMILES | tim23-1 inh | tim10-1 inh | PfHsp90 set2 | TIM10 inh | NALP3 yeast inh | SKKanGAS inh | tim10-1 confirm | tim10 confirm
Cc1onc(-c2ccccc2)c1C(=O)NNC(=O)c1ccccc1Br | 14 | 4 | -3 | 10 | 9 | . | . | .
Cn1ncc2c(Nc3ccc(Cl)c(Cl)c3)ncnc21 | 23 | 22 | -13 | 7 | -4 | ? | . | .
COc1ccc2ccccc2c1/C=N/NC(=S)NCCN1CCOCC1 | 9 | 23 | 16 | 21 | 2 | 7 | . | .
Cc1ccsc1/C=N/NC(=O)Cc1cccn1C | 8 | 16 | -17 | -11 | 9 | 2 | . | .
COc1ccccc1C1CN=NC12CCCc1ccccc1C2=O (stereo not drawn) | 21 | 27 | -4 | -22 | 10 | 8 | . | .
S=c1[nH]nc(COc2ccccc2)n1/N=C/C(Cl)=C/c1ccccc1 | 44 | 60* | . | 52* | 38 | 20 | 56* | 46*
C(=N\Nc1nc2ccccc2[nH]1)/c1ccccc1 | -1 | 15 | 13 | 28 | 7 | 15 | . | .
Cc1ccc(S(=O)(=O)N(Cc2ccccc2)c2ccccc2C(=O)NCc2ccco2)cc1 | 38 | 41* | . | 12 | 4 | 5 | 20 | .
O=C1c2ccccc2C(=O)C1(O)O | -11 | -15 | . | 1 | 7 | . | . | .
CCc1cccc2c(C(=O)COC(=O)c3ccc([N+](=O)[O-])s3)c[nH]c12 | -93 | 64* | ? | 74* | 47 | 100* | 23 | 76*
C/C(=N\NC(=S)NC(C)C)c1ccc2c(c1)OCCO2 | 40 | 43* | -30 | 41* | 22 | -1 | 19 | 8
N#Cc1ncc(Cc2ccccc2)nc1C#N | 28 | 41* | 2 | 0 | 27 | 12 | 38* | .
Cc1cccc(C)c1N=Cc1c(O)n(-c2nccs2)c(=O)c2ccccc12 | 48 | 46* | -5 | 55* | 17 | -5 | 41* | -3
COc1ccc2sc(N(CCCN(C)C)C(=O)c3ccc(S(=O)(=O)N4CCCc5ccccc54)cc3)nc2c1 | 28 | 57* | . | 39 | 36 | 24 | 32* | .
Cc1cccc(Oc2cc(NC(=O)c3ccccc3)cc([N+](=O)[O-])c2)c1 | 31 | 44* | 18 | 53* | 20 | 35 | 36* | 2
O=C(Nc1ccc(Cl)c(Cl)c1)c1ccccc1 | -1 | 0 | . | -9 | 28 | . | . | .
CC(=O)NC(=S)Nc1cccc2ccc(C)nc12 | -2 | 24 | -2 | -22 | -5 | -8 | . | .
CC(C)S(=O)(=O)c1csc(NC(=O)Nc2cc(Cl)ccc2Cl)c1Cl | 21 | 42* | 14 | 47* | 0 | 58* | 28 | 41*
O=S(=O)(c1ccc(NC(=S)NCc2ccncc2)cc1)N1CCCCC1 | 12 | 0 | -4 | 12 | 5 | -1 | . | .
CC(C)(C)c1ccc(NC(=S)NCc2cccs2)cc1 | 45 | 54* | 8 | 46* | 7 | -9 | 40* | 33*
O=S(=O)(NCCSc1ccc(Cl)cc1)c1ccc(F)cc1 | 31 | 44* | -17 | 41* | 24 | 4 | 35* | 12
Cc1cccc(-n2cc(-c3ccc([N+](=O)[O-])cc3)[nH]c2=S)c1 | -12 | 2 | 0 | 9 | 16 | 0 | . | .
O=C(CN1CCN(S(=O)(=O)c2ccc3ccccc3c2)CC1)Nc1ccc2c(c1)CCC2 | 27 | 44* | -48 | 53* | 15 | 3 | 46* | 13
COc1ccc(/C=C2/SC(=S)N(Cc3ccccc3)C2=O)cc1O | 26 | 27 | -18 | 10 | 36 | -1 | . | .
CN(Cc1ccc(F)cc1)C(=O)CNC(=O)c1ccc2c(c1)OCO2 | -1 | 2 | . | -7 | 23 | -1 | . | .
SMILES | tim23-1 inh | tim10-1 inh | PfHsp90 set2 | TIM10 inh | NALP3 yeast inh | SKKanGAS inh | tim10-1 confirm | tim10 confirm
Cc1ccc(CNC(=O)/C(C#N)=C\c2ccc(N(C)C)cc2)cc1 | 20 | 45* | . | 45* | 9 | 35 | 29 | 17
CSc1ccc(S(=O)(=O)NCC(=O)OCC(=O)N2CC(C)CC(C)C2)cc1[N+](=O)[O-] (stereo not drawn) | -3 | -4 | -5 | 2 | 0 | 4 | . | .
Cc1ccc2c(c1)C(=O)CC(c1ccc3c(c1)OCCO3)O2 (stereo not drawn) | 41 | 30 | -4 | 31 | 35 | 5 | . | .
O=C(CCC(=O)c1cccs1)OCC(=O)c1ccccc1F | 27 | 18 | . | 13 | 9 | . | . | .
CC(C)(C)Sc1ccc(/C=N/O)cc1[N+](=O)[O-] | 27 | 20 | 7 | 2 | 7 | 6 | . | .
COc1ccc(/C(N)=N/OC(=O)c2ccc([N+](=O)[O-])c(C)c2)cc1OC | 46 | 65* | -86 | 49* | 13 | 17 | 71* | 36*
O=[N+]([O-])c1cccc(-c2ccc(/C=N/NC(=S)Nc3cccc(F)c3)o2)c1 | 47 | 52* | -3 | 57* | 23 | 26 | 46* | 59*
CCOc1cc(C(=O)OCC(=O)NCc2ccco2)cc(OCC)c1OCC | 16 | 22 | 24 | 10 | -8 | -3 | . | .
CC(C)Cc1nc2oc3c(N4CCN(CCO)CC4)ncnc3c2c2c1CCCC2 | 33 | 52* | -25 | 44* | 4 | -1 | 37* | 20
CC1(c2nnc(Cc3ccccc3)o2)CC(c2ccc(OC(F)(F)F)cc2)=NO1 (stereo not drawn) | 18 | 28 | -8 | -1 | 30 | 5 | . | .
CCCCCC1CC(CC(=O)Nc2nncs2)C(=O)O1 (stereo not drawn) | 44 | 40 | 8 | 45* | 10 | -4 | 37* | 31*
CCOC(=O)C1Cn2c(nc3c(c2=O)C2(CCCC2)Cc2ccccc2-3)S1 (stereo not drawn) | 36 | 32 | -10 | 15 | 2 | . | . | .
O=C(O)CCSc1nnc(SCC(=O)NC2CCS(=O)(=O)C2)s1 (stereo not drawn) | -1 | -7 | 13 | -2 | 15 | . | . | .
CN1/C(=C\C(=O)Nc2cccc(Cl)c2)C(C)(C)c2ccccc21 | 47 | 40* | -2 | 41* | 15 | 7 | 34* | 43*
COc1c(S(=O)(=O)n2nc(C)cc2C)ccc(Cl)c1Cl | 38 | 49* | 28 | 44* | -8 | 11 | 44* | 42*

Screening data (PubChem)
